PubChem BioAssay AID686979 (National Center for Advancing Translational Sciences (NCATS), 2013)
In all, about 420,000 compounds went through this assay and about 50,000 (12%) were called active. Another 26% or so got no clear call; they are omitted. Calls come from the whole dose curve; as a rule, active = well fitted inhibition curve with a large enough effect; inconclusive = small, poorly fitted or top-dose-only effect; inactive = flat fitted curve, though single readings scatter. The list comes from a sample in which actives are over-represented; it also holds similar structures and randomly drawn compounds. A call without a number means that no potency is given here.

Experiment: qHTS for Inhibitors of human tyrosyl-DNA phosphodiesterase 1 (TDP1): qHTS in cells in presence of CPT; note: nearly all actives have a fitted effect of over 55% in size
Conditions: chicken DT40 Tdp1-/-;hTDP1 cells + 20 nM CPT, ATP luminescence, 48 h; series mostly up to 46.2 µM
Procedure, shortened: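 Chicken DT40 Tdp1-/- cells complemented with human TDP1, 400 cells/well, exposed to compounds plus 20 nM camptothecin for at least 48 h at 37 C; viability read as ATP content by CellTiter-Glo luminescence.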
Potency is the fitted concentration of half-maximal effect.

Q: For `CC1CCCCN1CC(=O)N1CCCc2c1c(=O)oc1ccc(OCc3ccccc3)cc21` (centres undefined), which Potency is on record?
A: 16.4 µM (active)

Q: Which Potency does the source give for `CCC(=O)N1CCc2cc(CNC(=O)Nc3ccccc3Cl)ccc21` here?
A: inactive

Q: For `COc1cccc(-n2ccn(CC(=O)NCc3ccc(C)cc3)c(=O)c2=O)c1`, which Potency is on record?
A: inactive

Q: Which Potency does the source give for `CCc1nnc(NC(=O)c2cc(S(=O)(=O)N3CCCCC3)ccc2C)s1` here?
A: inactive

Q: For `O=C(OCc1nc2ccccc2[nH]1)C1CCCCC1`, which Potency is on record?
A: inactive

Q: For `CNCC(O)CN1CCN(c2ccccc2OC)CC1` (centres undefined), which Potency is on record?
A: inactive

Q: Which Potency does the source give for `COc1ccc(Cc2nc3ccc(C(=O)N4CCC(N(C)C)C4)cc3o2)cc1` (centres undefined) here?
A: inactive

Q: For `Cc1ccc(N2C(=O)C(NC(=O)c3c(F)cccc3F)(C(F)(F)F)C3=C2CC(C)(C)CC3=O)cc1` (centres undefined), which Potency is on record?
A: inactive

Q: With `Cn1nc(C(F)(F)F)c2cc(NC(=O)OCC(C)(C)C)sc21` as the compound, how does the Potency read?
A: inactive

Q: With `CCc1ccccc1OCC(=O)Nc1ccc2c(c1)OCCO2` as the compound, how does the Potency read?
A: inactive

Q: For `CCOc1ccc(C(=O)CCN2CCOCC2)cc1`, which Potency is on record?
A: 3.26 µM (active)

Q: For `Cc1cc(C)cc(NC(=O)C(OC(=O)c2ccc(O)cc2)c2ccccc2)c1` (centres undefined), which Potency is on record?
A: inactive

Q: With `Cc1c(Cl)cccc1NC(=O)NCCCN1CCCC1=O` as the compound, how does the Potency read?
A: inactive

Q: For `O=C(Nc1ccccc1Cl)/C(Cl)=C(\Cl)S(=O)c1ccccc1` (centres undefined), which Potency is on record?
A: 0.164 µM (active)

Q: For `COc1ccc2cc(-c3nc(Cl)c4c5c(sc4n3)CC(C)CC5)c(=O)oc2c1` (centres undefined), which Potency is on record?
A: inactive

Q: For `Cc1cc(OCC(=O)N2CCN(c3ncccn3)CC2)ccc1Cl`, which Potency is on record?
A: inactive

Q: For `Cc1ccc2c(c1)nnc1nnc(SCC(=O)O)n12`, which Potency is on record?
A: inactive

Q: With `O=C(O)c1ccc(OCC2CCCO2)cc1` (centres undefined) as the compound, how does the Potency read?
A: inactive

Q: For `Cc1ccc(-c2nc3ccc(Cl)cn3c2Cc2ccccc2)cc1`, which Potency is on record?
A: 20.6 µM (active)

Q: For `CCCNC(=O)C(CC)n1nc(CC)n2c(cc3oc(C)cc32)c1=O` (centres undefined), which Potency is on record?
A: 25.9 µM (active)

Q: For `Cc1c(OC(C)C(=O)NCC2CCC(C(=O)O)CC2)ccc2c1oc(=O)c1ccccc12` (centres undefined), which Potency is on record?
A: inactive

Q: With `CCC(C)c1ccc(NC(=S)NCc2ccccn2)cc1` (centres undefined) as the compound, how does the Potency read?
A: inactive

Q: For `CCCCCCNC(=O)CSc1nccn1Cc1ccccc1`, which Potency is on record?
A: inactive

Q: For `O=C(OCc1cn([C@@H]2C[C@H](c3ccc(Cl)cc3)N(Cc3cccs3)C[C@H]2O)nn1)c1ccccc1`, which Potency is on record?
A: inactive

Q: With `CC1=C(C(=O)OCc2ccc(C)cc2)C(c2ccccc2Cl)CC(=O)N1` (centres undefined) as the compound, how does the Potency read?
A: 13 µM (active)

Q: Which Potency does the source give for `CCOC(=O)c1cn(CC)c2cc(F)c(F)cc2c1=O` here?
A: inactive

Q: Which Potency does the source give for `Cc1ccc(C)c(NC(=O)Cn2ccn(-c3ccc(F)cc3)c(=O)c2=O)c1` here?
A: inactive

Q: For `O=C(COC(=O)C12CC3CC(CC(O)(C3)C1)C2)NC12CC3CC(CC(C3)C1)C2`, which Potency is on record?
A: inactive

Q: Which Potency does the source give for `CC[C@H](C)[C@@H](C(=O)N1CCNCC1)n1cc([C@@H](N)Cc2ccc(O)cc2)nn1` here?
A: inactive

Q: For `CC(=O)N1CCC2(CCCN(c3ncccn3)C2)CC1`, which Potency is on record?
A: inactive

Q: With `COCC(C)NC(=O)COc1nncc2ccccc12` (centres undefined) as the compound, how does the Potency read?
A: inactive

Q: Which Potency does the source give for `COc1cc(C(=O)OCCCN2CCOCC2)cc(OC)c1OC` here?
A: inactive

Q: For `Cc1cccc(C)c1OCCN1CCOCC1`, which Potency is on record?
A: inactive

Q: Which Potency does the source give for `COc1cccc(Cn2c(=O)c(-c3ccccc3)nc3cnc(OC)nc32)c1` here?
A: inactive

Q: With `COc1cc(NC(=O)CN(C)S(=O)(=O)c2ccc3nc(C)sc3c2)cc(OC)c1` as the compound, how does the Potency read?
A: inactive

Q: Which Potency does the source give for `O=C(Nc1ccc(NC(=O)c2ccccc2F)cc1)c1ccccc1F` here?
A: inactive

Q: With `Cc1ccc(-n2cnc3cc(C(=O)NCCC4=CCCCC4)ccc32)cc1Cl` as the compound, how does the Potency read?
A: 18.4 µM (active)

Q: For `O=C(NNC(=O)c1cc(-c2ccccc2Cl)nc2ccccc12)c1csc(N2CCOCC2)n1`, which Potency is on record?
A: inactive

Q: With `COc1ccc(CNc2ncncc2-c2ccccc2C)c(OC)c1` as the compound, how does the Potency read?
A: inactive

Q: For `O=C(COc1cccnc1[N+](=O)[O-])Nc1ccc(Cl)cc1F`, which Potency is on record?
A: inactive

Q: With `Cn1c2c(c(=O)n(C)c1=O)C(c1cccc(F)c1)C(C#N)=C(N)O2` (centres undefined) as the compound, how does the Potency read?
A: inactive

Q: For `Cc1ccnc(SCC(=O)Nc2cccc(S(=O)(=O)N3CCOCC3)c2)n1`, which Potency is on record?
A: inactive

Q: Which Potency does the source give for `COc1ccc(/C=C(\C#N)C(=O)OCC(=O)N(C)C2CCS(=O)(=O)C2)cc1` (centres undefined) here?
A: inactive

Q: With `O=C(c1ccccc1)c1ccc2nc(N3CCCCC3)c3nncn3c2c1` as the compound, how does the Potency read?
A: 23.1 µM (active)

Q: With `CCOC(=O)N1CCC(Nc2c(NCCCN3CCN(CC)CC3)c(=O)c2=O)CC1` as the compound, how does the Potency read?
A: inactive

Q: With `NC(=O)c1ccccc1N=Cc1ccc2ccccc2c1` as the compound, how does the Potency read?
A: 20.6 µM (active)

Q: With `CCC(=O)N1CCc2cc(Br)cc(S(=O)(=O)CCC(=O)N3CCN(c4ccc(F)cc4)CC3)c21` as the compound, how does the Potency read?
A: 20.6 µM (active)

Q: Which Potency does the source give for `C/C(N)=C(/C#N)C(=O)COC(=O)C1=NN(c2ccccc2)C(=O)CC1` here?
A: inactive

Q: With `c1csc(-c2nnc(COc3ccc4c(c3)OCO4)o2)c1` as the compound, how does the Potency read?
A: inactive

Q: Which Potency does the source give for `O=c1cnnc(Nc2ccccc2F)[nH]1` here?
A: inactive

Q: Which Potency does the source give for `CCn1cc(S(=O)(=O)c2cccc(C)c2)c(=O)c2cc(F)c(N3CCN(C)CC3)cc21` here?
A: inactive

Q: Which Potency does the source give for `CCOc1ccc2nc(NCCNC(=O)C(C)(C)C)c(C)cc2c1` here?
A: inactive

Q: Which Potency does the source give for `CCOC(=O)c1ccc(NC(=O)Cn2nnc(-c3ccc(C)cc3)n2)cc1` here?
A: inactive

Q: With `CCN(CC)C(=O)c1nc[nH]c1C(=O)N(C)Cc1ccccc1` as the compound, how does the Potency read?
A: inactive

Q: Which Potency does the source give for `Cc1cnc(CNc2ncncc2-c2ccccc2Cl)cn1` here?
A: inactive

Q: Which Potency does the source give for `C=CCN1CCN(C(=O)CCCc2ccccc2)CC1` here?
A: inactive

Q: Which Potency does the source give for `COc1ccc(N(C(=O)c2cccnc2)S(=O)(=O)c2ccc(OC)c(OC)c2)cc1` here?
A: inactive

Q: With `CCOc1cc2[nH]c(=O)n(Cc3ccc(C(=O)NCCN(CC)CC)cc3)c(=O)c2cc1OCC` as the compound, how does the Potency read?
A: inactive

Q: With `CCc1ccc(N(C(=O)c2csnn2)C(C(=O)NC2CCCCC2)c2ccncc2)cc1` (centres undefined) as the compound, how does the Potency read?
A: inactive

Q: For `Cc1nn(-c2ccccc2)c(C)c1NC(=O)COc1ccc(Cl)cc1Cl`, which Potency is on record?
A: 16.4 µM (active)

Q: With `CS(=O)(=O)N(CC(=O)N1CCc2ccccc2C1)c1ccc(Br)cc1` as the compound, how does the Potency read?
A: inactive

Q: Which Potency does the source give for `N#Cc1cccc(CN2CCC(=O)N([C@H](CO)c3ccccc3)CC2)c1` here?
A: inactive

Q: For `O=C(N[C@@H]1C/C=C\C[C@@H](CC(=O)N(CCO)Cc2ccccc2)C(=O)N[C@H](Cc2ccccc2)COC1=O)OCC1c2ccccc2-c2ccccc21`, which Potency is on record?
A: 8.2 µM (active)

Q: Which Potency does the source give for `CN(C(=O)c1ccccc1)c1nccnc1C#N` here?
A: inactive
